Results filed as inconclusive are left out. Calls of active or inactive are those of the source. How the source made its calls, unless noted: active means hit-call score of the fitted dose curve at least 0.9, where 1 is the maximum; inactive means score below 0.9.

A short description of assay [1]: ATG_NFI_CIS: Attagene CIS-FACTORIAL HepG2 Assay for human Nuclear Factor I (NFI) (AID 2282989). Conditions: HepG2 cis-regulatory reporter, NFI response element transcription; actives raise or lower the signal. In outline:
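After transient transfection of HepG2 with cis-promoter reporter constructs and 24 h dosing, RNA is reverse-transcribed, amplified, 6-FAM end-labelled and HpaI-digested before capillary analysis. Bidirectional curve fitting against DMSO.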

In assay [2] the target is Myc proto-oncogene protein (Homo sapiens) (UniProt P01106). Description: ATG_Myc_CIS: Attagene CIS-FACTORIAL HepG2 Assay for human Myelocytomatosis (Myc) Proto-Oncogene Transcription Factor (AID 2282990). The settings on record: HepG2, Attagene cis-reporter transcription factor activity; actives raise or lower the signal. In outline: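 Cells of the HepG2 human liver line bear multiple cis-driven reporter transcription units. Reporter mRNA after 24 h exposure is reverse-transcribed, amplified, labelled and resolved by capillary electrophoresis, with gain- or loss-of-signal fitting relative to DMSO.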

A short description of assay [3]: ATG_NF_kB_CIS: Attagene CIS-FACTORIAL HepG2 Assay for human Nuclear Factor Kappa B (NF-kB) (AID 2282991). Conditions: HepG2 Attagene cis-factorial NF-kB reporter mRNA; actives raise or lower the signal. In outline: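 Read-out: reporter transcript levels quantified by RT-PCR plus capillary electrophoresis of 6-FAM-labelled, HpaI-cut fragments. Transfected HepG2 cells, 24 h compound exposure, endogenous NF-kB-driven cis element; gain or loss scored versus DMSO.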

Assay [4] in a line: ATG_NRF2_ARE_CIS: Attagene CIS-FACTORIAL HepG2 Assay for human Nuclear Factor Erythroid 2 Related Factor 2 (NFR2) response to Antioxidant Response Elements (ARE) (AID 2282992). The settings on record: HepG2 Attagene ARE/NRF2 reporter, transcription factor activity; actives raise or lower the signal. In outline:
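Readout: reporter mRNA quantified by RT-PCR plus FAM-labelled primer extension, HpaI digestion and capillary electrophoresis, 24 h after dosing transfected HepG2 cells. Gain or loss of signal is fitted bidirectionally against DMSO baseline.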

Assay [5] can be described thus: ATG_Oct_MLP_CIS: Attagene CIS-FACTORIAL HepG2 Assay for human Octamer-Binding Transcription Factor (Oct) (AID 2282993). The settings on record: HepG2 Attagene cis-factorial Oct reporter, mRNA; actives raise or lower the signal. In outline: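 Cells of the HepG2 line express promoter-controlled reporter sequences whose mRNA levels, after 24 h treatment, are measured by RT-PCR and capillary electrophoresis. Increases and decreases are scored relative to DMSO.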

The target in assay [6] is human Peroxisome Proliferator-activated Receptor alpha (PPARa), PPARA (gene 5465) (UniProt Q07869). The assay can be described thus: ATG_PPARa_TRANS: Attagene TRANS-FACTORIAL HepG2 Assay for human Peroxisome Proliferator-activated Receptor alpha (PPARa) (AID 2283001; active means hit-call score of the fitted dose curve at least 0.9, where 1 is the maximum). In outline:
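Reporter transcripts quantified by RT-PCR plus capillary electrophoresis after 24 h treatment, fitted upward relative to DMSO. Cells: human HepG2 transiently carrying multiple GAL4-UAS reporter units driven by NR-Gal4 chimeras.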

The target in assay [7] is human Peroxisome Proliferator-activated Receptor delta (PPARd), PPARD (gene 5467) (UniProt Q03181). Description: ATG_PPARd_TRANS: Attagene TRANS-FACTORIAL HepG2 Assay for human Peroxisome Proliferator-activated Receptor delta (PPARd) (AID 2283002; active means hit-call score of the fitted dose curve at least 0.9, where 1 is the maximum). In outline:
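Cell-based TRANS reporter: HepG2, transient MRTU transfection, 24 h exposure. Readout = reporter mRNA (RT-PCR/CE, 6-FAM). Gain-of-signal fit vs DMSO control.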

Assay [8] deals with Nuclear receptor subfamily 1 group I member 2 (Homo sapiens) (UniProt O75469). The assay can be described thus: ATG_PXR_TRANS: Attagene TRANS-FACTORIAL HepG2 Assay for human Pregnane X Receptor (PXR) (AID 2283008; active means hit-call score of the fitted dose curve at least 0.9, where 1 is the maximum). In outline: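 Trans-factorial format: exogenous NR-Gal4 fusion activity, not endogenous factor, in transfected human HepG2 liver cells. After 24 h dosing, RNA isolated, reverse-transcribed, amplified and resolved by capillary electrophoresis; induction scored versus DMSO.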

The nature of assay [9]: BSK_3C_TissueFactor: BioMAP Diversity Plus: 3C Assay for Tissue Factor Biomarker Activity (AID 2282997). The settings on record: BioMAP 3C HUVEC, tissue factor biomarker readout; actives raise or lower the signal. In outline: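 After a 24 h chemical exposure of primary human umbilical vein endothelial cells, Tissue Factor levels were quantified by ELISA.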
A short description of assay [10]: BSK_3C_uPAR: BioMAP Diversity Plus: 3C Assay for Urokinase-type plasminogen activator receptor (uPAR) Biomarker Activity (AID 2282998). Conditions: BioMAP 3C HUVEC, uPAR biomarker ELISA; actives raise or lower the signal. In outline: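 Endothelial primary cells of human umbilical vein origin received test chemical; 24 h later uPAR was assayed by ELISA. Fitting was bidirectional, DMSO as negative control.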
A general note: In an ELISA, binding on a coated surface is turned into a signal by an enzyme label.

The nature of assay [11]: BSK_3C_VCAM1: BioMAP Diversity Plus: 3C Assay for Vascular cell adhesion molecule 1 (VCAM1) Biomarker Activity (AID 2282999). Conditions: BioMAP 3C HUVEC, VCAM1 ELISA, cytokine-stimulated; actives raise or lower the signal. In outline: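 Activity fitted in both directions relative to DMSO, with ELISA measurement of the surface marker on primary HUVEC (3C) at 24 h post-treatment; parallel SRB staining (0.1% SRB, TCA-fixed, 560 nm) flagged overt cytotoxicity.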

A short description of assay [12]: BSK_4H_Eotaxin3: BioMAP Diversity Plus: 4H Assay for Eotaxin 3 Biomarker Activity (AID 2283000).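 Further: CCL26 protein level quantified by ELISA in parallel with SRB cytotoxicity check.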 The settings on record: primary human endothelial cells (HUVEC); actives raise or lower the signal. In outline: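 Chemicals were added to human umbilical vein endothelium cultures, and Eotaxin-3 was quantified by ELISA at 24 h. Values were derived by bidirectional fitting with DMSO serving as negative control and activity baseline.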

Read-out in assay [13]: Intercellular Adhesion Molecule 1 (ICAM1), ICAM1 (gene 3383)
The assay can be described thus: BSK_3C_ICAM1: BioMAP Diversity Plus: 3C Assay for Intercellular Adhesion Molecule 1 (ICAM1) Biomarker Activity (AID 2283003). The settings on record: primary human endothelial cells (HUVEC); actives raise or lower the signal. In outline:
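ELISA readout of ICAM1 in human umbilical vein endothelial cells in the 3C system, taken 24 h post-dose. Gain or loss of signal versus DMSO was fitted in both directions, with SRB total-protein staining run in parallel.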

Assay [14] in a line: BSK_3C_Proliferation: Cell Proliferation Assessment in the BioMAP Diversity Plus: 3C Assay (AID 2283006). Conditions: primary human endothelial cells (HUVEC). In outline:
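Proliferation as total protein: sulforhodamine B (0.1%) stain of TCA-fixed subconfluent human umbilical vein endothelial cells, absorbance 560 nm, 48 h after dosing. Activity fitted in both directions against DMSO baseline.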

Assay [15] concerns the target Peroxisome proliferator-activated receptor gamma (Homo sapiens) (UniProt P37231). The assay can be described thus: ATG_PPARg_TRANS: Attagene TRANS-FACTORIAL HepG2 Assay for human Peroxisome Proliferator-activated Receptor-gamma (PPARg) (AID 2283007; active means hit-call score of the fitted dose curve at least 0.9, where 1 is the maximum). In outline:
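Read-out: reporter mRNA induction, detected by fluorescence after RT-PCR and capillary electrophoresis. Transiently transfected human HepG2 liver cells carrying a chimeric NR-Gal4 construct were dosed for 24 h; activity was fitted upward relative to DMSO.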

Assay [16] has as its target Cellular tumor antigen p53 (Homo sapiens) (UniProt P04637). Description: ATG_p53_CIS: Attagene CIS-FACTORIAL HepG2 Assay for human p53 Transcription Factor (AID 2282994). Conditions: HepG2 p53 cis-element reporter, Attagene mRNA; actives raise or lower the signal. In outline: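 Read-out: reporter mRNA by RT-PCR plus capillary electrophoresis with fluorescence detection. Human HepG2 liver cells carried transfected multi-reporter cis-element constructs, dosed 24 h. Gain or loss of signal fitted bidirectionally against DMSO control.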

Assay [17] addresses human Retinoic Acid Receptor gamma (RARg), RARG (gene 5916) (UniProt P13631). Description: ATG_RARg_TRANS: Attagene TRANS-FACTORIAL HepG2 Assay for human Retinoic Acid Receptor gamma (RARg) (AID 2283009; active means hit-call score of the fitted dose curve at least 0.9, where 1 is the maximum). In outline: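 Transactivation of exogenous RARg-Gal4 fusion measured as reporter transcript induction after 24 h in transfected HepG2 cells. RNA reverse-transcribed, amplified, fluorescently labeled and resolved by capillary electrophoresis; increase relative to DMSO.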

For assay [18], the target named is human Retinoic Acid Receptor beta (RARb), RARB (gene 5915) (UniProt P10826). The assay can be described thus: ATG_RARb_TRANS: Attagene TRANS-FACTORIAL HepG2 Assay for human Retinoic Acid Receptor beta (AID 2283004; active means hit-call score of the fitted dose curve at least 0.9, where 1 is the maximum). In outline:
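Transient transfection of HepG2 with multiple reporter units → chemical dosing, 24 h → total RNA isolation → RT with oligo(dT) → reporter-specific PCR, 6-FAM primer extension, HpaI digest → capillary electrophoresis. Positive direction vs DMSO control.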

Assay [19] has as its target human RAR-related Orphan Receptor beta (RORb), RORB (gene 6096) (UniProt Q92753). The assay can be described thus: ATG_RORb_TRANS: Attagene TRANS-FACTORIAL HepG2 Assay for human RAR-related Orphan Receptor beta (RORb) (AID 2283010; active means hit-call score of the fitted dose curve at least 0.9, where 1 is the maximum). In outline:
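Read-out is reporter mRNA induction, quantified by RT-PCR with fluorescent capillary electrophoresis, 24 h post-dose in transiently transfected HepG2 expressing exogenous NR-Gal4 chimera. Activity fitted upward versus DMSO.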

Assay [20] has as its target Retinoic acid receptor alpha (Homo sapiens) (UniProt P10276). Description: ATG_RARa_TRANS: Attagene TRANS-FACTORIAL HepG2 Assay for human Retinoic Acid Receptor alpha (RARa) (AID 2283005; active means hit-call score of the fitted dose curve at least 0.9, where 1 is the maximum). In outline: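 Reporter transcripts, measured by RT-PCR with fluorescent labeling and capillary electrophoresis after 24 h dosing, reflect activity of an exogenous human RARa–GAL4 fusion in transiently transfected HepG2. Fitted for increase relative to DMSO.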

Chain of Nuclear receptor subfamily 1 group I member 2 (Homo sapiens) (O75469 whole entry, looked up, the tested form may be a part): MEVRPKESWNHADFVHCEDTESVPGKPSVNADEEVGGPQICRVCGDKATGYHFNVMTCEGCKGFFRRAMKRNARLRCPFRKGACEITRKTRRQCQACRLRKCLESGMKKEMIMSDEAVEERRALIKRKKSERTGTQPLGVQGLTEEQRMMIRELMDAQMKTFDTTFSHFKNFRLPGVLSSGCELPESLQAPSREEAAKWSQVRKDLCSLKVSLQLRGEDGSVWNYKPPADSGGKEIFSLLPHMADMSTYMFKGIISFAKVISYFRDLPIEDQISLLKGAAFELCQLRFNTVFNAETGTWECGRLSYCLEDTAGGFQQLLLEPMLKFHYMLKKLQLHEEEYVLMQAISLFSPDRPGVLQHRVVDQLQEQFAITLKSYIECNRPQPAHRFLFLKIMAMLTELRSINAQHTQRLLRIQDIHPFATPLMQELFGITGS
Chain of human Retinoic Acid Receptor gamma (RARg), RARG (gene 5916) (P13631 whole entry, looked up, the tested form may be a part): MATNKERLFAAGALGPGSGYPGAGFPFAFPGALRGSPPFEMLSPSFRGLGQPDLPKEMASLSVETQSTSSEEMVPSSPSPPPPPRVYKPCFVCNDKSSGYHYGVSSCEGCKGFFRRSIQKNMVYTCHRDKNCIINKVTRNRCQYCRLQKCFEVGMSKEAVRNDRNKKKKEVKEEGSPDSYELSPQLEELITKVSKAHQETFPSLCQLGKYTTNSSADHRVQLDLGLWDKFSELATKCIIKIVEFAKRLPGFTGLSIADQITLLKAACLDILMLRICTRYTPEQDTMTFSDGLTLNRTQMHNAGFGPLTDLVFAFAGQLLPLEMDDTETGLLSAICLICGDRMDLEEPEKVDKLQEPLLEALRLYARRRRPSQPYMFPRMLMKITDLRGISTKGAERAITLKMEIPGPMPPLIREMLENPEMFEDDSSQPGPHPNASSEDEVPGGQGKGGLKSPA
Chain of human Peroxisome Proliferator-activated Receptor delta (PPARd), PPARD (gene 5467) (Q03181 whole entry, looked up): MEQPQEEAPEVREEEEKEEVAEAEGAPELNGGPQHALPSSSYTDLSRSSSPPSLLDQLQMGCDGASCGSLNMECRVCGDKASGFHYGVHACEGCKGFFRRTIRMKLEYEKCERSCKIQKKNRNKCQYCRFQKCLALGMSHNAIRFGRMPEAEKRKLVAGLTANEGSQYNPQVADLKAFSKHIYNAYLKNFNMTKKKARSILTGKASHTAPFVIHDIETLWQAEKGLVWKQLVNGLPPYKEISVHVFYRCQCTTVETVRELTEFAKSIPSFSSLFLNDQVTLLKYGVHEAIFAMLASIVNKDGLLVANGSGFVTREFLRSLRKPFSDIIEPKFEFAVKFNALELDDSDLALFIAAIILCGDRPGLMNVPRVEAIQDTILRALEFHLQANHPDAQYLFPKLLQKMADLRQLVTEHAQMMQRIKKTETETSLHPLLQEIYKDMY
Chain of human Peroxisome Proliferator-activated Receptor alpha (PPARa), PPARA (gene 5465) (Q07869 whole entry, looked up, the tested form may be a part): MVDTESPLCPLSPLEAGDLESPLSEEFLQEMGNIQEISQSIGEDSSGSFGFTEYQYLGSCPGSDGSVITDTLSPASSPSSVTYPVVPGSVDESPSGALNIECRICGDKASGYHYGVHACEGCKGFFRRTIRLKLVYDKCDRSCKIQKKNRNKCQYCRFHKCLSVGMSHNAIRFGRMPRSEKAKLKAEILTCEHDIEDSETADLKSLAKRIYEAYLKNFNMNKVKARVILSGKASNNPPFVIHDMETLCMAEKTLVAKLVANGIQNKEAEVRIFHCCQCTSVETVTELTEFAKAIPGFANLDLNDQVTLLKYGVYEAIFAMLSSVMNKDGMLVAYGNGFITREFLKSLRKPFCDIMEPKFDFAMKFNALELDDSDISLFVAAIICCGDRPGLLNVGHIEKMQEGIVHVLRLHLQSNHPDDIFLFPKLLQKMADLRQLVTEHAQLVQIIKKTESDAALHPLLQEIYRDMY
Chain of Cellular tumor antigen p53 (Homo sapiens) (P04637 whole entry, looked up): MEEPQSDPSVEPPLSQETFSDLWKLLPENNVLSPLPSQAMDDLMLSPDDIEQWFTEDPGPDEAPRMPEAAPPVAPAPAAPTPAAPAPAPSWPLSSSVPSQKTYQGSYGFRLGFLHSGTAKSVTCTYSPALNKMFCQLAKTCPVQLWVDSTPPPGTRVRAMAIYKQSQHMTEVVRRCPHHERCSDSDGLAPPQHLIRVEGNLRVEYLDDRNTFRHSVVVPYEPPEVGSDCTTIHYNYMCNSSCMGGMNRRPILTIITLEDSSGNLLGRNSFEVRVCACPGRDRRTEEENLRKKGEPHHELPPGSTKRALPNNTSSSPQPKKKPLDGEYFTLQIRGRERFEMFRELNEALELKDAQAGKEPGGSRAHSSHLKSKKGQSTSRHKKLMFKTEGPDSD
Chain of Myc proto-oncogene protein (Homo sapiens) (P01106 whole entry, looked up): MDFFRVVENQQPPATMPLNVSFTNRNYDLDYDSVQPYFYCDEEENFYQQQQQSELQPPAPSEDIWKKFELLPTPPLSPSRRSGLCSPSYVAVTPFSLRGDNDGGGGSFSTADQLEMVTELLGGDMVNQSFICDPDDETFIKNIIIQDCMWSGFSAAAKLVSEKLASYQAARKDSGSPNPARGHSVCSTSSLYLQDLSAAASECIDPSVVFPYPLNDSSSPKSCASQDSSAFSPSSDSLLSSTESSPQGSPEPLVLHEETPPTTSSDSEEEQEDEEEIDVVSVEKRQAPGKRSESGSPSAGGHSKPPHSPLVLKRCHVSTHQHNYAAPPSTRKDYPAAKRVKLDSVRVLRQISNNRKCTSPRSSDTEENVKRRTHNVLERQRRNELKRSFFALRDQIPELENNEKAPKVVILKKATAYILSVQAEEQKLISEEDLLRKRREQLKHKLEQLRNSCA
Chain of Peroxisome proliferator-activated receptor gamma (Homo sapiens) (P37231 whole entry, looked up, the tested form may be a part): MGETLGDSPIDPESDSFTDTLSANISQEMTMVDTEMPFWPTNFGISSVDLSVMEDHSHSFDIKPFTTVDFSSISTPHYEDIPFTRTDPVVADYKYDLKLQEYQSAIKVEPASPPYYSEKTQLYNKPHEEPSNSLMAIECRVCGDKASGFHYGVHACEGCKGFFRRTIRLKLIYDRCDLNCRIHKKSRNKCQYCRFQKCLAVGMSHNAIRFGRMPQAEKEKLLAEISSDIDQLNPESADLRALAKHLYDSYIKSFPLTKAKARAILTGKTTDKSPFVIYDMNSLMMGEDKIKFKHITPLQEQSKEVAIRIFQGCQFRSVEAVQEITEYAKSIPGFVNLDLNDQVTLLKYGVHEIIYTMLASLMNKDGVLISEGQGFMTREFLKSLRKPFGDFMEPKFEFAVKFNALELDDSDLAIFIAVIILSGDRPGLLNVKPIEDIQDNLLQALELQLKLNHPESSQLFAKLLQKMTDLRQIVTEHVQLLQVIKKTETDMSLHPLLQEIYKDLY
Chain of human Retinoic Acid Receptor beta (RARb), RARB (gene 5915) (P10826 whole entry, looked up): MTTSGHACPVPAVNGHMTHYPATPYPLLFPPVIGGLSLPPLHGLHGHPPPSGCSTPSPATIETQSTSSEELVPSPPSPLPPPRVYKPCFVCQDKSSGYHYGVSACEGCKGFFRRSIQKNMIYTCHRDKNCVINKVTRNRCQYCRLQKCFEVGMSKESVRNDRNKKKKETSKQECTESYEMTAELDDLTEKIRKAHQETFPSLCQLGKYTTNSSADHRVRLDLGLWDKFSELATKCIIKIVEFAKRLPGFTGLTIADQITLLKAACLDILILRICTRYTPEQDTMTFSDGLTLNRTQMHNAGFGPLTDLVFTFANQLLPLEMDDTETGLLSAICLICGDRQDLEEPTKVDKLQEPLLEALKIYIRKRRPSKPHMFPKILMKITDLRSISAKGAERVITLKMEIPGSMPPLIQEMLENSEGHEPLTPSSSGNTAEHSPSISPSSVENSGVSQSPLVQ
Chain of human RAR-related Orphan Receptor beta (RORb), RORB (gene 6096) (Q92753 whole entry, looked up, the tested form may be a part): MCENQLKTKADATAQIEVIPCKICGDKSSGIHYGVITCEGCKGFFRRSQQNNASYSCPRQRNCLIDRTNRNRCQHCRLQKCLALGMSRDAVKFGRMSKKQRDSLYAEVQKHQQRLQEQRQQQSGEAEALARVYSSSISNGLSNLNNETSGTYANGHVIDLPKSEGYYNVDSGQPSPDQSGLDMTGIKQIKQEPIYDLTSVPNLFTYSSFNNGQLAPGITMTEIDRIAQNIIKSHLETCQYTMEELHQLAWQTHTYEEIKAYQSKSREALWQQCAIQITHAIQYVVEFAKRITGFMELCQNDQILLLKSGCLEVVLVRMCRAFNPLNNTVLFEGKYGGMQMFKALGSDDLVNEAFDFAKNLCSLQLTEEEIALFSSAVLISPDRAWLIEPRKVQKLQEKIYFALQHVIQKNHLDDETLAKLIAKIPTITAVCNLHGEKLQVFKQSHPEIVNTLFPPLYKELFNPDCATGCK
Chain of Retinoic acid receptor alpha (Homo sapiens) (P10276 whole entry, looked up, the tested form may be a part): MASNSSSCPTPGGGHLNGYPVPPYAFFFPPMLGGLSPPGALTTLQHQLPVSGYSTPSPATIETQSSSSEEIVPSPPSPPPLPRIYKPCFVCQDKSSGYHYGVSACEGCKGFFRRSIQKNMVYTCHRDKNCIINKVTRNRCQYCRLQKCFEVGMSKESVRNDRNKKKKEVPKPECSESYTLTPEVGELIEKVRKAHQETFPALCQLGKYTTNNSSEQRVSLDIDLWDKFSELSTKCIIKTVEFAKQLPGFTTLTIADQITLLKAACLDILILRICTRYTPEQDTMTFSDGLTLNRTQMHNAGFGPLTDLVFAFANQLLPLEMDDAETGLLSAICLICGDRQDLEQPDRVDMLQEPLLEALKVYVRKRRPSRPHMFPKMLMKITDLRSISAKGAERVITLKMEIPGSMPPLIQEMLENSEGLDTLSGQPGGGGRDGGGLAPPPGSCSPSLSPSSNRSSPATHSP

`NC(=O)c1ccccc1O`: the compound was classed as inactive in assay [1], in assay [2], in assay [3], in [4], in assay [5] and in assay [6]. Moreover, the outcome in assay [7] and in assay [8] was inactive.

In the case of `CN1C(=O)N(C)C(O)C1O` (configuration not stated), the compound was called inactive in assay [1], in assay [2], in [3], in assay [4], in assay [5] and in assay [9]. Moreover, the result in assay [10], in [11], in assay [12], in assay [6], in assay [13] and in assay [14] was inactive. Besides, in assay [15], the compound was classed as inactive.

The term AC50 denotes the concentration at which the activity in the assay is half-maximal. Regarding `Cc1ccc2c(c1)C(=O)c1ccccc1C2=O`, the outcome in assay [1], in assay [2], in [5], in assay [16], in assay [7] and in [17] was inactive. For the same compound, the AC50 in assay [3] is 6.48 µM (active); in [4] it was 10.5 µM (active); in assay [15], 15.1 µM (active).

With `CCC(C)OC(=O)c1ccc(O)cc1` (configuration not stated), the compound was called inactive in assay [1], in assay [2], in [3], in assay [5], in assay [6] and in assay [7]. Further, the call in assay [17] was inactive. The AC50 in assay [4] is 100 µM (active); in [15], 62.1 µM (active); in [8], 14.8 µM (active).

Turning to `Cc1oncc1C(=O)Nc1ccc(C(F)(F)F)cc1`, the compound was called inactive in [1], in assay [2], in [3], in assay [5], in assay [16] and in assay [7]. In addition, the compound was classed as inactive in assay [17]. For the same compound, the AC50 is 100 µM (active) in [4] and 41.1 µM (active) in assay [15].

Regarding `COC(=O)C1=C(C)NC(C)=C(C(=O)OCC(C)C)C1c1ccccc1[N+](=O)[O-]` (configuration not stated), the call in assay [1], in [2], in assay [3], in [4], in assay [5] and in [16] was inactive. The half-maximal activity concentration (AC50) in assay [15] was 6.19 µM (active).

As to `CC(C)(C)C1CCCCC1=O` (configuration not stated), the compound was called inactive in assay [1], in [2], in assay [3], in assay [4], in assay [5] and in assay [6]. The call in assay [7], in assay [18], in [8], in [17] and in [19] was inactive.

For `COc1ccc(C(Cl)=C(c2ccc(OC)cc2)c2ccc(OC)cc2)cc1`, the compound was classed as inactive in assay [1], in assay [2], in [3], in assay [4], in assay [5] and in assay [16]. Moreover, the compound was classed as inactive in assay [18], in assay [20] and in assay [17]. Further, the AC50 in [8] was 3.67 µM (active).
